Test systems include DU-145 prostate; K-562 leukemia; MALME-3M melanoma; MDA-MB-231 breast; RXF 393 renal; SF-268 CNS; SF-295 CNS; SF-539 CNS; M14 melanoma; HCT-15 colon; HT29 colon; SNB-75 CNS; SNB-19 CNS; U251 CNS; PC-3 prostate; SK-MEL-5 melanoma; UACC-62 melanoma; LOX IMVI melanoma; SK-MEL-28 melanoma.
Holding throughout (test): NCI-60 one-dose screen, 48 h (100 = growth as untreated, 0 = no growth, -100 = all killed)
Holding throughout (settings): 10 µM

Growth data for 8 molecules are collected here from PubChem BioAssay (NCI).

The panel holds about 83,000 compounds, 20% with a hit somewhere; the sample as a whole holds those more often.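 Testing used 96-well plates and a 48-hour single-concentration exposure. Example: -40 means 40% of the starting cells died.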 Unmarked numbers belong to inactive results. The source made the active and inactive calls. Rule for the calls: active = growth percent below 10; inactive = the rest.

As for `CNC(=O)c1cn2c3c(c(N4CCN(C)CC4)c(F)cc3c1=O)OC[C@@H]2C`, the growth in the experiment on DU-145 prostate is 104%; with K-562 leukemia it was 102%; in the experiment on MALME-3M melanoma, 106%; in the experiment with MDA-MB-231 breast, 102%; in the experiment with RXF 393 renal it was 103%; in the experiment with SF-268 CNS it was 97%. The growth in the experiment on SF-295 CNS is 98.7%; with SF-539 CNS it was 105%; with M14 melanoma it was 106%; with HCT-15 colon, 102%; in the experiment with HT29 colon it was 96.2%; with SNB-75 CNS, 84.1%. The growth with SNB-19 CNS was 106%; with U251 CNS it was 99.5%; in the experiment on PC-3 prostate, 96.2%; with SK-MEL-5 melanoma, 101%; in the experiment with UACC-62 melanoma it was 103%; with LOX IMVI melanoma, 94.8%. The growth with SK-MEL-28 melanoma was 108%.
Consider `Cc1c2cnccc2c(C)c2c1c1cc(O)ccc1n2C(C)C`, for which the growth in the experiment on DU-145 prostate is 12.1%; in the experiment with K-562 leukemia it was 16.9%; with MALME-3M melanoma it was -17.9% (active); in the experiment on MDA-MB-231 breast, 9.51% (active); with RXF 393 renal, -39.5% (active); in the experiment with SF-268 CNS, 9.03% (active). Besides, the growth is 34.5% in the experiment on SF-295 CNS; 7.2% (active) with SF-539 CNS; -19% (active) in the experiment on M14 melanoma; 2.12% (active) in the experiment with HCT-15 colon; 25% in the experiment on HT29 colon; 0.198% (active) in the experiment with SNB-75 CNS. Further, the growth in the experiment on SNB-19 CNS was 18.3%; with U251 CNS it was 17.8%; in the experiment on SK-MEL-5 melanoma, -49.3% (active); in the experiment on UACC-62 melanoma, -15.7% (active); in the experiment with LOX IMVI melanoma, -17.2% (active); with SK-MEL-28 melanoma, 6.18% (active).
Turning to `Cc1ccc(/C=C/C(=O)C(=O)/C=C/c2ccc(C)cc2)cc1`, the growth is 112% in the experiment with DU-145 prostate; 95.2% with K-562 leukemia; 96.8% in the experiment on MALME-3M melanoma; 106% in the experiment with MDA-MB-231 breast; 117% in the experiment on RXF 393 renal; 108% in the experiment with SF-268 CNS. The growth was 101% in the experiment with SF-295 CNS; 96.2% with SF-539 CNS; 95.2% in the experiment on M14 melanoma; 95.5% in the experiment with HCT-15 colon; 91.4% in the experiment on HT29 colon; 90.4% in the experiment with SNB-75 CNS. Further, the growth is 103% in the experiment with SNB-19 CNS; 93% in the experiment with U251 CNS; 92.2% in the experiment on PC-3 prostate; 106% in the experiment with SK-MEL-5 melanoma; 96.7% in the experiment on UACC-62 melanoma; 89.3% with LOX IMVI melanoma. For the same molecule, the growth in the experiment on SK-MEL-28 melanoma is 108%.
For `O=C(CCNC(=O)c1nc(-c2ccccc2)n(-c2ccc(Cl)cc2)n1)NO`, the growth in the experiment on DU-145 prostate was 102%; in the experiment with K-562 leukemia it was 105%; in the experiment on MALME-3M melanoma it was 97.4%; with MDA-MB-231 breast, 102%; in the experiment on RXF 393 renal, 99.6%; in the experiment with SF-268 CNS, 93.9%. Moreover, the growth in the experiment with SF-295 CNS was 99%; in the experiment on SF-539 CNS, 84.6%; with M14 melanoma, 97%; with HCT-15 colon it was 104%; with HT29 colon, 89.8%; in the experiment with SNB-75 CNS it was 99.1%. Further, the growth in the experiment with SNB-19 CNS was 102%; in the experiment on U251 CNS it was 96.1%; with PC-3 prostate it was 89.6%; with SK-MEL-5 melanoma, 103%; with UACC-62 melanoma it was 100%; in the experiment on SK-MEL-28 melanoma, 101%.
For the molecule `CCn1cc(CNc2ccc(C(=O)Nc3ccc4ccccc4c3)cc2)c(C)n1`, the growth in the experiment with DU-145 prostate was 61.2%; in the experiment with K-562 leukemia it was 59.5%; in the experiment on MALME-3M melanoma, 62.5%; in the experiment on MDA-MB-231 breast, 83.8%; in the experiment on RXF 393 renal it was 86%; in the experiment on SF-268 CNS, 76.4%. For the same molecule, the growth is 64.2% with SF-295 CNS; 83.3% in the experiment on SF-539 CNS; 45.1% with M14 melanoma; 55.8% in the experiment on HCT-15 colon; 75.7% with HT29 colon; 71.8% in the experiment with SNB-75 CNS. Besides, the growth with SNB-19 CNS was 77.6%; in the experiment on U251 CNS it was 84.5%; with SK-MEL-5 melanoma, -31.5% (active); in the experiment with UACC-62 melanoma it was 60%; in the experiment on LOX IMVI melanoma, 62.5%; in the experiment with SK-MEL-28 melanoma it was 77.8%.
`COc1cc(C(=O)/C(C)=C/c2c[nH]c3ccccc23)cc(OC)c1OC`: the growth was 2.39% (active) in the experiment with DU-145 prostate; 14.3% in the experiment on K-562 leukemia; 68.1% with MALME-3M melanoma; 16.1% in the experiment with MDA-MB-231 breast; 46.2% in the experiment with RXF 393 renal; 26.8% with SF-268 CNS. In addition, the growth was 12.4% in the experiment on SF-295 CNS; -3.72% (active) in the experiment with SF-539 CNS; -1.18% (active) in the experiment on M14 melanoma; 9.94% (active) in the experiment on HCT-15 colon; 5.62% (active) in the experiment on HT29 colon; 36.3% in the experiment on SNB-75 CNS. For the same molecule, the growth with SNB-19 CNS is 34%; with U251 CNS, 18.1%; in the experiment with PC-3 prostate, 19.8%; with SK-MEL-5 melanoma it was -36.4% (active); with UACC-62 melanoma, 40.2%; in the experiment with LOX IMVI melanoma, 17.8%. Further, the growth in the experiment on SK-MEL-28 melanoma was 66.2%.
As for `O=C(CN1CCN(C(=O)c2ccccc2)CC1)Nc1ccccc1SCc1ccccc1`, the growth in the experiment on DU-145 prostate is 101%; in the experiment on K-562 leukemia, 66%; in the experiment with MALME-3M melanoma it was 86.1%; in the experiment with MDA-MB-231 breast it was 68.7%; in the experiment on RXF 393 renal, 111%; in the experiment on SF-268 CNS it was 90.9%. Also, the growth with SF-295 CNS is 86.9%; in the experiment on SF-539 CNS it was 89.1%; in the experiment with M14 melanoma, 79.4%; in the experiment with HCT-15 colon it was 87.3%; in the experiment with HT29 colon, 81%; with SNB-75 CNS it was 75.6%. Besides, the growth with SNB-19 CNS is 90.7%; with U251 CNS it was 90.8%; with PC-3 prostate it was 57.9%; in the experiment on SK-MEL-5 melanoma, 56.9%; in the experiment on UACC-62 melanoma it was 52%; in the experiment on LOX IMVI melanoma, 73.9%. Further, the growth with SK-MEL-28 melanoma is 98.2%.
For the molecule `COc1ccc(C(c2ccc(OCCN(C)C)cc2)c2cc3ccccc3c3ccccc23)cc1` (centres undefined), the growth with DU-145 prostate was 34.2%; in the experiment with K-562 leukemia, -29.9% (active); in the experiment on MALME-3M melanoma it was -43.4% (active); in the experiment with MDA-MB-231 breast it was 17.1%; with RXF 393 renal, 49.5%; with SF-268 CNS, 67.3%. Also, the growth in the experiment with SF-295 CNS is 58%; in the experiment with SF-539 CNS, 66.9%; in the experiment with M14 melanoma it was -72.3% (active); with HCT-15 colon, -30.9% (active); in the experiment with HT29 colon, -7.37% (active); in the experiment on SNB-75 CNS it was 86.8%. In addition, the growth in the experiment on SNB-19 CNS was 65%; with U251 CNS it was 16.6%; in the experiment on PC-3 prostate, 60.7%; in the experiment with SK-MEL-5 melanoma it was 58.6%; in the experiment with UACC-62 melanoma, -47.8% (active); in the experiment with LOX IMVI melanoma, -81% (active). In the experiment on SK-MEL-28 melanoma, the growth was -77.8% (active).
